Values joined by “and” are separate entries in the source; they are usually repeats but may differ in a detail not shown here. Equal entries are not always repeated. The campaign covered roughly 350,000 compounds. About 31,000 (8.9%) were called active. About 15% were inconclusive and are not listed. The call rests on the fitted dose curve; in most records, active means well fitted inhibition curve with a large enough effect; inconclusive means small, poorly fitted or top-dose-only effect; inactive means no such curve, though single readings can be large or run the other way. What follows is part of a selection rich in actives, with near analogues and random picks from the rest. Where a call stands in place of a potency, no number is given. More than one record can exist for a structure, and the calls need not agree.
molecular target: Histone-lysine N-methyltransferase EHMT2 (Homo sapiens) (UniProt Q96KQ7); assay: qHTS Assay for Inhibitors of Histone Lysine Methyltransferase G9a; settings: G9a H3K9 monomethylation, AlphaScreen, 2 h; series mostly up to 59 µM; further: nearly all actives have a fitted effect of over 75% in size
Sequence (Q96KQ7 913-1193 limits assumed): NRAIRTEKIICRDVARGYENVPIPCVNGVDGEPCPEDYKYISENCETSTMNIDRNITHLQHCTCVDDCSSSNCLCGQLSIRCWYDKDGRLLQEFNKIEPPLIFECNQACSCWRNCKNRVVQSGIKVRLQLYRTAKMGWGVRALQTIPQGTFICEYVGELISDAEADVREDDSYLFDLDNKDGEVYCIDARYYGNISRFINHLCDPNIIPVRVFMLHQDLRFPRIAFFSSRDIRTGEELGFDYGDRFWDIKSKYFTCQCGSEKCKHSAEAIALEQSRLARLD
How it was run: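 Compounds were preincubated with 20 nM G9a for 15 min, after which biotinylated H3K9 peptide (500 nM) and SAM (20 uM) started a 2 h room-temperature reaction. Monomethylated product was quantified by antibody-based AlphaScreen chemiluminescence.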
Potency means the concentration at half of the fitted maximal effect.

| Structure (SMILES) | activity, negative = inhibition | Potency |
| --- | --- | --- |
| CCS(=O)(=O)N1CCc2cc(C(=O)NCc3ccc(C)cc3)ccc21 | – | inactive |
| S=c1[nH]nc(NCCc2ccccc2)s1 | – | 0.316 µM (active) |
| CCOC(=O)c1c(C)[nH]c(C(=O)OCC(=O)c2ccc(OC)cc2OC)c1C | 4.02% [at 0.501 µM] (inactive) | – |
| CC(C)(C)C1CCc2c(sc(NC(=O)c3ccccc3F)c2C(=O)N2CCCCC2)C1 (stereo not drawn) | – | inactive |
| CCOC(=O)c1oc2c(CN3CCN(CCO)CC3)c(O)c(CC)cc2c(=O)c1-c1nc2ccccc2s1 | – | 17.8 µM (active) |
| Cc1cccc(-n2cnc(C(=O)Nc3cccnc3)c2)n1 | -4.43% [at 102 µM] (inactive) | – |
| COC(=O)c1ccc(COc2cc([N+](=O)[O-])cc3cccnc23)cc1 | – | inactive |
| C=CCc1cccc(/C=N/NC(=O)COc2ccc(-n3cnnn3)cc2)c1O | – | inactive |
| COc1cc(NC(=O)CN2C(=O)NC(C)(c3ccc(OC(F)F)cc3)C2=O)cc(OC)c1OC (stereo not drawn) | – | inactive |
| COc1ccc(C(CCN(Cc2ccc(OC)c(OC)c2)C(=O)CCl)c2ccccc2)cc1 (stereo not drawn) | – | 50.1 µM (active) |
| Cc1ccc(NC(=O)CN(C)C(=O)c2cccc(S(=O)(=O)N3CCCC3)c2)cc1 | – | inactive |
| CCN1CCN(c2cc3nc(C)n(Cc4ccccc4)c(=O)c3cc2NC(=O)c2ccccc2F)CC1 | – | 35.5 µM (active) |
| O=C(Nc1nc2ccccc2s1)c1ccc2c(c1)OCO2 | – | inactive |
| Cc1ccc(C)c(NC(=S)NCC(c2cccnc2)N2CCOCC2)c1 (stereo not drawn) | – | inactive |
| c1ccc(-n2nnnc2-c2cccnc2)cc1 | – | inactive |
| O=C(O)c1ccccc1-c1ccccc1C(=O)NCCc1ccccc1 | – | inactive |
| Cc1cc(-c2ccc(C)c(S(=O)(=O)NCCCN(Cc3ccccc3)C(C)C)c2)on1 | – | inactive |
| Cc1ccc(C)c(NC(=O)CCC(=O)NNC(=O)c2cccs2)c1 | – | inactive |
| CC1(C)SC2C(NC(=O)COc3ccccc3)C(=O)N2C1C(=O)O (stereo not drawn) | – | inactive and 39.8 µM (active) |
| COc1ccc(N(C(=O)c2cccnc2)S(=O)(=O)c2ccc(OC)c(OC)c2)cc1 | – | inactive |
| Cc1cccc(OCC(=O)Nc2ccc(NC(=O)c3ccco3)c(C)c2)c1 | 0.639% [at 12.7 µM] (inactive) | – |
| COc1ccc(-n2ncc3c2CC(C)(C)CC3NC(=O)CCc2c(C)nn(C)c2C)cc1 (stereo not drawn) | – | inactive |
| CCc1cc(C(=O)Nc2nnc(C3CC3)s2)sc1C | 5.21% [at 12.7 µM] (inactive) | – |
| CCc1noc(C)c1C(=O)Nc1nc(-c2ccccc2)cs1 | – | inactive |

| Structure (SMILES) | activity, negative = inhibition | Potency |
| --- | --- | --- |
| COc1cccc(C(=O)Nc2ccc3nc4n(c(=O)c3c2)CCCCC4)c1 | – | inactive |
| Cc1ccc(/C=N/NC(=O)CSc2nc3ccccc3o2)cc1 | – | inactive |
| CCCN(CCC)c1nc2c(C)cccn2c(=O)c1/C=C1/SC(=S)N(Cc2ccco2)C1=O | – | 39.8 µM (active) |
| Cc1ccc2nc(-c3ccc(Br)cc3)cn2c1 | – | inactive |
| Cc1ccc(Cn2ccc(NC(=O)c3cc(C(C)C)on3)n2)cc1 | – | inactive |
| CCOC(=O)c1cc(NC(=O)c2ccc(F)cc2)c(=O)n2c1oc1ccccc12 | – | inactive |
| CC(=O)Nc1cccc(C(=O)OCC(=O)Nc2nnc(-c3ccccc3)o2)c1 | – | inactive |
| Cc1ccc(OCCNC(=O)CCNS(=O)(=O)c2ccc(Br)cc2)cc1 | – | inactive |
| NC(=O)c1ccc(Nc2ccc3c(c2)CCC3)c([N+](=O)[O-])c1 | – | inactive |
| CCCN(CCC)C(=O)C(Cc1ccccc1)NS(=O)(=O)c1ccc2c(c1)c(=O)n(C)c(=O)n2C (stereo not drawn) | – | inactive |
| Cc1ccc(NC(=O)Cn2nnc3sc4c(c3c2=O)CCC(C)C4)cc1 (stereo not drawn) | – | inactive |
| CC1Cc2ccccc2N1C(=O)CSc1nnc(-c2ccc(S(=O)(=O)N3CCCC3)cc2)n1C (stereo not drawn) | – | inactive |
| Cc1ccc(NC(=O)C(=O)NCc2ccco2)c(C)c1 | -4.41% [at 102 µM] (inactive) | – |
| O=c1cc(CCl)nc2scc(-c3ccccc3)n12 | – | 50.1 µM (active) |
| CCN1/C(=C\c2ccc3ccccc3[n+]2CC)Sc2cc(C)ccc21 | – | 22.4 µM (active) |
| N/C(=N\OS(=O)(=O)c1cccc([N+](=O)[O-])c1)c1ccncc1 | – | 10 µM (active) |
| COc1cccc(C2CC(c3cccs3)=NN2C(=O)CSC2=NCCS2)c1OC (stereo not drawn) | – | inactive |
| COc1ccc(N=Nc2c(-c3ccc(OC)cc3)[nH]oc2=O)cc1 | – | 39.8 µM (active) |
| NC(=O)N1CCc2ccccc21 | – | inactive |
| Cn1c(-c2sccc2OCc2cccc(C(F)(F)F)c2)n[nH]c1=S | – | 4.47 µM (active) |
| Cc1ccc(OCC(=O)OCc2cc(=O)n3nc(C4CC4)sc3n2)cc1C | – | inactive |
| Cc1ccc(-n2ccc(=O)c(C(=O)O)n2)cc1 | – | inactive |
| COc1ccc(S(=O)(=O)N2CCCCCC2)cc1C(=O)N(C)Cc1cccc(OC)c1OC | -29.7% [at 102 µM] (inactive) | – |
| COc1ccccc1NC(=O)C(C)OC(=O)c1ccc(-n2cnnn2)cc1 (stereo not drawn) | – | inactive |
